ATXN2 expr inh: ATXN2 expression inhibition; HEK-293 ATXN2-luciferase reporter, luminescence, 24 h; Potency, µM (top dose mostly 57 µM), actives largely listed as inhibitors; hit rate 0.72% among 360,000; AID 1745845; note: nearly all actives have a fitted effect of over 55% in size
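qHTS (up to 57 uM final) was run with 24 h compound exposure of reporter cells at 37 °C. Each well was multiplexed: SteadyGlo luminescence measured ATXN2-luciferase expression after a fluorogenic Gly-Phe-AFC viability readout (25 uM final).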
S2 tox: reduces viability in counter-screen for ATXN expression inhibitors | S2 cells (HEK-293 line with an ATXN2-luciferase reporter) viability, CellTiter-Fluor protease fluorescence, 24 h | Potency, µM (series often up to 56.7 µM), most hits filed as cytotoxic | hit rate 0.49% among 400,000; note: nearly all actives have a fitted effect of over 40% in size
IL1B secr inh: blocks inflammasome-driven IL-1 beta release; THP-1 LPS/ATP IL-1B secretion, AlphaLISA, 16 h; stronger effect = lower value; hit rate 4.7% among 360,000; activity change, % at 57.5 µM; in the data active = activity change below about -50%; inconclusive = mostly about -30% to -49%
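Secreted IL-1B measured by AlphaLISA bead assay after 16 h compound exposure of THP-1 cells; compounds (final up to 57.5 uM) added 1 h before LPS (250 ng/mL) and ATP (1.25 mM) stimulation; lower signal means less secretion.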
HepG2 viability: counter-screen for TGF-b inhibitors: cytotoxicity in HepG2 cells. HepG2 CAGA-GFP viability, ATP luminescence, 18 h. Potency, µM (series often up to 46.1 µM), hits mostly cytotoxic. hit rate 0.76% among 410,000. AID 588856
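HepG2 CAGA-GFP cells (1000/well, DMEM with 1% FBS) received compound, then TGF-beta at 500 pg/mL final, and were incubated 18 hours at 37 degrees C. Viability was read by CellTiter-Glo luminescence. Media-only wells were set as complete cell-killing and DMSO as no toxicity.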
TGFb SMAD3 inh: blocks TGF-b signaling. Potency, µM (highest dose often 46.1 µM), actives largely listed as inhibitors. hit rate 1.2% among 410,000. HepG2 CAGA-GFP TGF-b/SMAD3 reporter, GFP fluorescence, 18 h; TGF-beta stimulated, 500 pg/mL final; note: nearly all actives have a fitted effect of over 65% in size
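Read-out: total well GFP (ex488/em500-530) summed from mean per-cell fluorescence. Cells: HEPG2 CAGA-GFP, 1% FBS DMEM, 18 h at 37 degrees C with 500 pg/mL final TGF-beta. Unstimulated wells served as the full-inhibition control; stimulated DMSO wells = 0%.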
Hits are given with their value; - = inactive; ? = inconclusive; . = no result given; [ ] = dose if it differs, or a comment. Only some compounds are listed: those with a hit (about 5.7% of all), similar ones and a draw of the others. Unless noted, calls come from the whole dose curve; as a rule, active = well fitted curve in the direction sought with a large enough effect; inconclusive = small, poorly fitted or top-dose-only effect, or another doubt; inactive = no such curve, though single readings can be large; an effect the other way counts as inactive or inconclusive.

SMILES | ATXN2 expr inh | S2 tox | IL1B secr inh | HepG2 viability | TGFb SMAD3 inh
CC(C)(C)OC(=O)N1CCC(c2c(C(=O)Nc3ccc4c(c3)OCO4)cnn2-c2ccc(F)cc2F)CC1 | . | . | . | - | -
Cc1ccc(CNC(=O)c2ccc(CSCc3c(F)cccc3Cl)o2)cc1 | - | - | . | - | 15.8µM
Brc1ccccc1OCCCCn1cnc2ccccc21 | - | - | -84 | - | -
CC(C)Oc1ccc(C(=O)/C(=C\c2cccs2)c2nc3ccccc3o2)cc1 | -[11.3 µM] | - | -67 | - | -
Cc1cc(SCC(=O)NN)c2cc(Br)ccc2n1 | ? | - | -92 | - | ?
Cc1cc(NC(=O)c2ccc3c(c2)OCCO3)no1 | 11µM | - | - | - | -
COc1ccc(C(=O)N2CCC3(CC2)c2ccccc2[C@@H](NC(=O)c2ccccn2)[C@@H]3OC)c(O)c1 | . | - | . | . | .
C[C@]12C=CC(=O)C=C1CC[C@@H]1C2C(O)C[C@@]2(C)C1CC[C@]2(O)C(=O)COC(=O)CCC(=O)NC(CC(=O)O)C(=O)O (stereo partly drawn) | . | - | ? | - | -
Cc1ccc(NC(=O)CSc2n[nH]c(-c3ccc(F)cc3)n2)cc1F | . | . | . | - | 11.2µM
Cc1cccc(NS(=O)(=O)c2ccc3c(c2)CC(C)N3C(=O)C2CCC2)c1C (stereo not drawn) | - | ? | . | - | ?
COc1ccc(CNC(=O)CSc2ncc3c(n2)-c2ccc(Cl)cc2N(Cc2ccc(F)cc2)S3(=O)=O)cc1OC | - | - | . | - | -
COCCCNC(=O)c1cc2c(-c3cccc(OC)c3)nn(C)c2s1 | - | - | - | - | -
CC(Oc1ccc(Cl)cc1)C(=O)NCCN1C(=O)S/C(=C\c2cccnc2)C1=O (stereo not drawn) | ? | ? | -78 | - | -
Cc1ccc(OCCCCn2c(CCNC(=O)C3CCCCC3)nc3ccccc32)cc1 | . | . | . | - | -
CCC1C/C(=C\c2cc(OC)c(OC)cc2OC)C(=O)/C(=C/c2cc(OC)c(OC)cc2OC)C1 (stereo not drawn) | ? | ? | -70 | 8.9µM | ?
CCOCCCNC(=O)c1ccc2c(=O)n(CCc3ccccc3)c(=O)[nH]c2c1 | - | - | . | - | -
N#Cc1c(NC(=O)c2cccc3ccccc23)sc2c1CCCC2 | - | . | . | . | .
CC(=O)Nc1cc(-c2ccccc2F)cn2c(-c3ccccc3)cnc12 | - | ? | - | - | -
CCc1cccc(C)c1Nc1c(-c2cccc(O)c2)nc2cnccn12 | - | - | . | - | 11µM
C=CCc1cccc(CNc2nc3ccccc3n2C(C)C)c1O | 31.6µM | ? | - | - | 12.6µM
O=C(NCc1ccc(F)cc1)C1CCN(C(=O)c2ccc(-n3ccc4ccccc43)s2)CC1 | . | . | . | - | ?
CCCCN(C)CCNC(=O)c1cc(-c2ccc(Cl)s2)nc2ccccc12 | - | - | . | - | -
CCCSCCCNC(=O)c1ccc2c(c1)sc1nc(-c3ccc(OCC)cc3)cn12 | - | ? | . | - | -
CCCCCCCCCCN(CCCCCCCCCC)c1ccc(/C=C/c2ccnc3ccccc23)cc1 | . | . | . | - | -
CCCCCCCCCCCCOCCOCCOCCOCCOCCOCCOCCOCCOCCO | ? | - | . | . | .
SMILES | ATXN2 expr inh | S2 tox | IL1B secr inh | HepG2 viability | TGFb SMAD3 inh
Cc1ccc(NC(=O)CN2C(=O)COc3ccc(S(=O)(=O)N4CCCCCC4)cc32)c(C)c1 | . | . | . | - | ?
CC[C@]12c3[nH]c4ccc(OC)cc4c3CCN1C(=O)C(CC(=O)NCC13CC4CC(CC(C4)C1)C3)C[C@@H]2C(=O)N1CCN(C(=O)C2CC2)CC1 (stereo partly drawn) | ? | ? | - | - | ?
COc1cc(SC)ccc1C(=O)Nc1c(C)cccc1C | - | - | - | - | -
O=S(=O)(c1ccccc1C(F)(F)F)N1CCN(c2nc(-c3cccs3)nc3ccccc23)CC1 | . | . | . | - | -
Cc1cccc(C)c1NC(=S)NCCSc1ccc(Cl)cc1 | - | - | -72 | - | ?
O=C1CC[C@@H](C(=O)NCC2Cc3cc(Cl)cc(-c4ccc5[nH]ccc5c4)c3O2)N1 (stereo partly drawn) | . | - | . | . | .
CN(C)CCCN(Cc1cc2cc3c(cc2[nH]c1=O)OCO3)C(=S)Nc1ccccc1 | - | - | -62 | - | -
Cc1cc(C)c(S(=O)(=O)N2CCN(C(=O)c3ccc4c(c3)OCO4)CC2)c(C)c1 | - | - | -60 | - | ?
FC(F)(F)c1cccc(NC(=S)NC2CCCC2)c1 | - | - | - | - | ?
COC(=O)c1ccc2nc(-c3ccco3)c(Cc3ccc(OC)cc3C)n2c1 | - | ? | - | - | 13µM
O=C(Nc1ccncc1)Nc1cccc(F)c1 | - | - | -80 | - | -
O=C(c1cccnc1)C1CCCN(Cc2ccc3c(c2)CN(C(=O)c2cccs2)CCO3)C1 (stereo not drawn) | . | - | . | . | .
Cn1c(-c2ccccc2)cnc1NCc1ccc(-c2ccccc2)cc1 | - | - | - | - | ?
Cc1ccc(OCCOc2ccc(Br)cc2)c([N+](=O)[O-])n1 | - | ? | -58.1 | - | -
Cc1ncc2c(c1CNS(=O)(=O)N(C)C)CCN(C(=O)/C=C/c1ccccc1Cl)C2 | . | - | . | . | .
O=C(C=CC(=O)OC1CCCCC1)OC1CCCCC1 | - | - | -88 | - | -
OCCN1CCN(c2ncnc3c2c(-c2ccccc2)cn3-c2ccc(F)cc2)CC1 | - | - | -97 | - | -
C/C(=N\Nc1cc(N2CCOCC2)ncn1)c1ccc(O)cc1 | - | - | -95.1 | - | -
O=C(/C=C/c1ccc(Br)cc1)NC(=O)c1ccccc1O | - | - | -95 | - | ?
COc1ccc(C(=O)C[n+]2ccccc2Cl)cc1 | . | . | . | - | ?
Cc1ccc(C(=O)Nc2onc3c2CCCC3)cc1 | 7.9µM | ? | . | - | -
COc1ccc(OCCOC(=O)c2cc(S(=O)(=O)N3CCOCC3)c(Cl)cc2Cl)cc1 | - | - | -93.7 | - | -
CCC1(C2CCN(Cc3ccccc3Cl)CC2)NC(=O)N(CC2COc3ccccc3O2)C1=O (stereo not drawn) | . | - | . | . | .
CC(Sc1nc(-c2ccccc2)cc(C(F)(F)F)n1)C(=O)N1CCCC1 (stereo not drawn) | - | - | - | - | -
O=C1c2cccc3cccc(c23)C(=O)C1(O)O | ? | . | -94 | - | ?
SMILES | ATXN2 expr inh | S2 tox | IL1B secr inh | HepG2 viability | TGFb SMAD3 inh
COc1cccc2cc(-c3nc(Nc4cccc(C)c4)sc3C)c(=O)oc12 | - | - | . | - | -
CC(C)NC(=O)c1ccc(COc2cc(Cl)ccc2Cl)o1 | - | - | -62 | - | -
CC(=O)N1CCSc2ccc(S(=O)(=O)Nc3ccccc3C)cc21 | ? | - | -57 | - | -
CSc1ncc(Cl)c(C(=O)Nc2nnc(SC)s2)n1 | - | - | - | - | -
O=C1[C@H]2[C@@H](c3ccc(C(F)(F)F)cc3)N[C@]3(CCCN(Cc4ccc(F)cc4)C3=O)[C@H]2C(=O)N1Cc1ccccc1 | - | ? | -56 | - | ?
CC1(C(=O)NCc2ccco2)CCN1C(=O)C1(c2ccccc2)CC1 (stereo not drawn) | - | - | -107 | - | -
CC(C)c1nc(C(=O)N2CCOc3ccc(CN4CCN(c5ccccn5)CC4)cc3C2)cs1 | . | - | . | . | .
C=CCn1c(SC(F)F)nc2scc(-c3ccco3)c2c1=O | - | - | ? | - | 10µM
O=C(CCCN1C(=O)/C(=C\c2cccc(Br)c2)SC1=S)Nc1ccc(C(=O)O)cc1 | . | - | - | - | -
COc1ccc(N(C)C(=O)c2cc3c(s2)-c2ccccc2OC3)c(OC)c1 | - | - | -73 | - | ?
CC(=O)ON(C(C)=O)c1ccc(/C=C2/C=Cc3ccccc32)cc1 | . | . | . | - | -

Screening results (PubChem)
